Experimental findings from the supplement of paper PMC6555819 are described below.

What all share (assay): PBM binding z-score (relative to random genomic background probes); higher = stronger binding; sequences stand for … in GC…GCGATTGACAGCGTAGAATGAAGG
Assay [1] relates to FXR:RXRa (NR concentration 270 nM, RXRa partner concentration 90 nM). Put shortly:
(§1)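 Binding z-scores take random background probes as their reference. They come from custom Agilent 4×180K protein-binding microarrays incubated 1 h with ligand-free nuclear receptor dimers, with antibodies against each partner (one per run) detecting binding. Scanned fluorescence was regression-normalized.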

The test system of assay [2] is LXRa:RXRa (NR concentration 270 nM, RXRa partner concentration 90 nM). Put shortly: as §1
The subject of assay [3] is LXRa homodimer (NR concentration 270 nM). Summed up:
as §1

Assay [4] concerns LXRb:RXRa (NR concentration 270 nM, RXRa partner concentration 90 nM). Summed up: as §1
Assay [5] has as its system LXRb homodimer (NR concentration 270 nM). Summed up:
as §1

Assay [6] concerns PPARa:RXRa (NR concentration 270 nM, RXRa partner concentration 90 nM). Put shortly:
as §1

For assay [7], the system named is PPARg:RXRa (NR concentration 180 nM, RXRa partner concentration 90 nM). Summed up: as §1
The test system of assay [8] is PPARg:RXRa 270nM:90nM, anti-RXR (NR concentration 270 nM, RXRa partner concentration 90 nM). Summed up: as §1
The subject of assay [9] is PPARg:RXRa 30nM:10nM, anti-RXR (NR concentration 30 nM, RXRa partner concentration 10 nM). Summed up: as §1
Assay [10] deals with PPARg:RXRa 90nM:30nM, anti-RXR (NR concentration 90 nM, RXRa partner concentration 30 nM). Summed up:
as §1

Assay [11] deals with PPARg:RXRa DBDmut IVT, anti-RXR (DBD mutation: RXRa K156A/R161A, NR concentration 270 nM, RXRa partner concentration 90 nM). Summed up:
as §1

Assay [12] deals with PPARg:RXRa IVT, anti-PPARg (NR concentration 270 nM, RXRa partner concentration 90 nM). Put shortly:
as §1

Assay [13] relates to PPARg DBDmut:RXRa IVT, anti-PPARg (DBD mutation: PPARg1 K132A/R137A, NR concentration 270 nM, RXRa partner concentration 90 nM). Put shortly: as §1
The test system of assay [14] is PPARg DBDmut IVT, anti-PPARg (DBD mutation: PPARg1 K132A/R137A, NR concentration 270 nM). Summed up: as §1
In assay [15] the test system is PPARg homodimer (NR concentration 180 nM). Summed up: as §1
Assay [16] concerns PXR:RXRa (NR concentration 270 nM, RXRa partner concentration 90 nM). Put shortly:
as §1

The test system of assay [17] is PXR homodimer (NR concentration 270 nM). Put shortly:
as §1

Assay [18] relates to RARa:RXR (NR concentration 270 nM, RXRa partner concentration 90 nM). Put shortly:
as §1

For assay [19], the system named is RARa homodimer (NR concentration 270 nM). Summed up: as §1
In assay [20] the test system is RARb:RXRa (NR concentration 270 nM, RXRa partner concentration 90 nM). Put shortly: as §1

For the sequence CCGACTGGGCCAGAAAGGTTACCATACCATCCGG, the PBM binding z-score in assay [1] is 0.387; in assay [2], 0.792; in assay [3], -0.182; in [4], 0.895; in assay [5], -0.545; in assay [6] it was 1.88. Moreover, the PBM binding z-score was 0.92 in assay [7]; 0.91 in [8]; 0.0101 in [9]; 0.541 in assay [10]; 0.593 in assay [11]; 0.483 in [12]. In addition, the PBM binding z-score in [13] was -0.91; in assay [14], -1.13; in assay [15] it was 0.203; in assay [16] it was 0.831; in [17], -0.302; in [18] it was 1.83. Besides, the values for the PBM binding z-score in assay [19] and in [20] were -0.242 and 1.47, respectively.
Turning to AGATTGAGGTTAAGATCAGGGAAACAGAATACAT, the PBM binding z-score was found to be 2.48 in [1]; 2.1 in assay [2]; 0.386 in [3]; 2.06 in assay [4]; 0.34 in assay [5]; 3.45 in [6]. Further, the PBM binding z-score in assay [7] was 1.96; in assay [8], 2.19; in [9], 0.935; in assay [10], 1.82; in assay [11], 2.1; in assay [12] it was 2.29. For the same sequence, the PBM binding z-score in [13] is 1.37; in [14], 1.38; in [15], 1.06; in [16] it was 1.3; in assay [17], 0.986; in assay [18], 1.87. The PBM binding z-score in assay [19] is 1.33; in assay [20], 2.08.
Take AGAATGAGGTTAAGATCCGGGAAACAGAATACAT: the PBM binding z-score in assay [1] was 2.5; in assay [2], 1.75; in assay [3], -0.0766; in assay [4] it was 1.58; in assay [5] it was -0.277; in [6], 3.26. Besides, the PBM binding z-score amounted to 2.03 in assay [7]; 1.97 in assay [8]; 0.812 in assay [9]; 1.72 in [10]; 2.97 in assay [11]; 2.71 in assay [12]. Moreover, the PBM binding z-score in [13] stood at 1.45; in [14], 0.576; in assay [15], 0.097; in assay [16], 0.953; in assay [17], 0.0989; in [18] it was 2. Also, the values for the PBM binding z-score in assay [19] and in assay [20] were 0.396 and 1.88, respectively.
With GCATATAGGTAATATAAGGTGAAAGTCCGATTGT, the PBM binding z-score is 1.9 in assay [1]; 3.31 in assay [2]; 0.295 in [3]; 1.14 in assay [4]; -0.277 in assay [5]; 1.81 in assay [6]. Also, the PBM binding z-score in [7] is 1.55; in assay [8], 1.24; in assay [9], 0.669; in assay [10] it was 1.16; in [11] it was 3.84; in [12] it was 3.32. The PBM binding z-score in assay [13] was found to be 1.58; in assay [14], 0.946; in assay [15], 0.929; in assay [16], 0.702; in assay [17], 0.375; in assay [18], 1.78. Moreover, the PBM binding z-score in assay [19] turned out to be 0.541; in [20], 0.618.
In the case of CCAACTAGGTCAGAACAGGACAGTGAAGGATGAT, the PBM binding z-score was 1.3 in assay [1]; 1.41 in [2]; 0.28 in assay [3]; 0.911 in [4]; 0.446 in assay [5]; 2.61 in [6]. Also, the PBM binding z-score in assay [7] turned out to be 4.46; in assay [8], 3.56; in [9], 1.37; in [10], 2.8; in assay [11], 6.64; in [12], 6.66. Moreover, the PBM binding z-score in assay [13] turned out to be 2.08; in assay [14], 1.17; in assay [15], 1.73; in [16], 1.13; in [17], 0.914; in [18] it was 2.07. The values for the PBM binding z-score in [19] and in assay [20] were 1.58 and 2.98, respectively.
With GCTAGTTGGTGAGTAAAAGGTCACACACCGGTCG, the PBM binding z-score in assay [1] was 3.1; in assay [2], 3.92; in [3], 3.81; in assay [4], 3.79; in assay [5], -0.0196; in assay [6], 4.55. For the same sequence, the PBM binding z-score was found to be 3.87 in assay [7]; 5.23 in assay [8]; 3.09 in assay [9]; 4.99 in [10]; 0.239 in assay [11]; 2.74 in [12]. Besides, the PBM binding z-score is 0.00849 in [13]; 0.663 in assay [14]; 3.73 in assay [15]; 4.81 in assay [16]; 0.986 in assay [17]; 5.64 in [18]. Besides, the PBM binding z-score in [19] was 0.736; in assay [20] it was 4.05.
